# Screening data deposited in PubChem BioAssay by Pan Lab, Icahn School of Medicine at Mount Sinai.
# Many of the other results were omitted from the sample, so hits are more common in it than they were.
# ROC1-CUL1 inh – human ROC1-CUL1 E3 ligase inhibition. P62877+Q13616. in vitro K48 di-Ub FRET, acceptor:donor ratio, 45 min. inhibition, % at 10 µM. 0.6% of 140,000 active; in the data active = inhibition above about 25%
# Target sequence (P62877 whole entry, looked up): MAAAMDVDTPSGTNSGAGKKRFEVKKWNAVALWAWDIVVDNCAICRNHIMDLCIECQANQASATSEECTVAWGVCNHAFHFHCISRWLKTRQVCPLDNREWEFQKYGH
# Target sequence (Q13616 whole entry, looked up): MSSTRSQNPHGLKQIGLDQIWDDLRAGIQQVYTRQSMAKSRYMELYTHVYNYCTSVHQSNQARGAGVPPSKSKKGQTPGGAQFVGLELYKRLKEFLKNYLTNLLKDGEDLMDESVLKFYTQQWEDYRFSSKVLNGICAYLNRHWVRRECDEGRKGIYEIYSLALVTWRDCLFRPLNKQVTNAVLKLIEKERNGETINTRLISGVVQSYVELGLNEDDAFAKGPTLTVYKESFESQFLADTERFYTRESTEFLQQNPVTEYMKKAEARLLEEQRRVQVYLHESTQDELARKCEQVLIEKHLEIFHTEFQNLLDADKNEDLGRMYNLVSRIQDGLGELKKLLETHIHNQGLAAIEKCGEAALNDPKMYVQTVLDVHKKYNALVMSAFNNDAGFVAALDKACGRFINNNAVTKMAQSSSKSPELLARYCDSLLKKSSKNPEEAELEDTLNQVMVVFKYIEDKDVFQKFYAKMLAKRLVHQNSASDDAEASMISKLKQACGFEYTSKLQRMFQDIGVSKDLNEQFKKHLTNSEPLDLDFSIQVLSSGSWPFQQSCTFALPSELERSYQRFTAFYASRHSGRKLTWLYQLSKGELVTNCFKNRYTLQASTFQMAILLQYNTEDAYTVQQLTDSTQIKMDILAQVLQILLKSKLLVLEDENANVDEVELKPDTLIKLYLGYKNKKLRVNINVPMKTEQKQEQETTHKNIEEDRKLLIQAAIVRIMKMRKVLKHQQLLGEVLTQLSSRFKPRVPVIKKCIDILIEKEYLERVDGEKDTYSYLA
# Hits are given with their value; . = inactive.
SMILES,ROC1-CUL1 inh
Cc1ccc(-c2nnc(Nc3ccc(OC(F)(F)F)cc3)c3ccccc23)cc1S(=O)(=O)N1CCCCC1,.
Cc1ccc(NC(=S)Nc2ccc3nsnc3c2)cc1,66
CC(NC(=O)Cc1ccc(Cl)cc1)C1CCCO1 (stereo not drawn),.
CN(C)CCCN(CC1CCN(C2Cc3ccccc3C2)CC1)C(=O)CN1CCOC1=O,.
COC(=O)COc1ccc2c(=O)c(Oc3ccccc3)c(C)oc2c1,.
CS(=O)(=O)c1ccc([N+](=O)[O-])cn1,63
CC(C)CCNCc1ccc(-c2cccc(C(=O)O)c2)o1,.
Cc1ccc(NC(=O)CSc2nnc(-c3ccoc3C)o2)cc1,.
COC(=O)C1C(=O)c2ccccc2N=C1SCC(=O)Nc1ccccc1OC (stereo not drawn),.
CC1=C(C(=O)OC(C)C)C(c2cc(Cl)ccc2OC(C)C)NC(=S)N1 (stereo not drawn),.
Cc1ccc(OCC(=O)N2CCN(c3ccc(F)cc3)CC2)cc1C,.
O=C1/C(=C\c2cccc(O)c2)SC(=S)N1c1ccccc1,.
C=CCc1cc(/C=C2\C(=O)NC(=S)N(c3cccc(OCC)c3)C2=O)cc(OCC)c1OCc1ccccc1,.
CCOc1ccc(OCC)c(N2C(=O)NC(=O)/C(=C\c3ccc(Br)o3)C2=O)c1,76
CC(C)(C)CC(=O)N1CCN(Cc2ccc(F)cc2)CC1,.
Cc1cccc(N2NC(=O)/C(=C/c3ccc(-c4ccc(S(N)(=O)=O)cc4)o3)C2=O)c1,31.8
COc1cc2sc(C(=O)Nc3ccccc3)c(Cl)c2cc1OC,.
CC1=NC2=NC(=O)/C(=C/c3ccc(Br)cc3)N2C(=O)C1,79
O=C1C(=O)C(C(=O)/C=C/c2cccc(Cl)c2)C=C(Br)C=C1Br (stereo not drawn),87
CCOc1cc(/C=C2\C(=O)NN(c3ccc(C)c(Cl)c3)C2=O)c(Br)c(Br)c1O,100.1
O=C(NCC1CCCN(CCCn2cccn2)C1)c1cccs1 (stereo not drawn),.
CC[n+]1cc(Cl)nc(-c2ccccc2)c1-c1ccccc1,38.7
COc1ccc(C2C3=C(CC(C)(C)CC3=O)N(c3cccc(Cl)c3)C(=N)C2C(=O)c2ccccc2)cc1 (stereo not drawn),.
CCOc1cc(CNc2ccc(O)cc2)cc(Cl)c1OCc1ccc(Cl)cc1,86
Cc1cccc(NC(=O)CN2C(=O)S/C(=C/c3ccc(-c4cc(C(=O)O)ccc4Cl)o3)C2=O)c1,.
SMILES,ROC1-CUL1 inh
CN=C1CC=CC=C(C(=O)/C=C/c2ccc(C(F)(F)F)cc2)C1=O,.
CCCC1C(c2ccc(Cl)cc2)NC(c2ccc(Cl)cc2)C(C)C1(C)O (stereo not drawn),.
CN1CCC(N2CCCC(NC(=O)/C(F)=C/c3ccccc3)C2)CC1 (stereo not drawn),.
COc1cc(C(=S)N2CCOCC2)cc(OC)c1OC(=O)c1ccc2nc(-c3ccccc3)c(-c3ccccc3)nc2c1,.
CC(C)(O)C(=O)/C=C/c1ccccc1,.
CCOC(=O)c1c(C(=O)OCC)c(C)n(-c2ccccc2C(=O)O)c1C,36
Cc1cc(C)cc(NC(=O)c2sc3nc(-c4cc5ccccc5oc4=O)[nH]c(=O)c3c2C)c1,.
Cc1nnc(NC(=O)CSc2nnc(Cc3c(C)[nH]c4ccccc34)o2)s1,.
O=C1C(C2Nc3ccccc3C2=O)=Nc2ccccc21 (stereo not drawn),.
O=C(NNC(=O)c1cc2cc(Br)ccc2oc1=O)c1ccncc1,.
CCCC(C(=O)OCC)n1ncc(N2CCCC2)cc1=O (stereo not drawn),.
O=C(NCc1ccccc1)N1CCN(c2cccc(C(F)(F)F)c2)CC1,.
O=C(OCc1ccccn1)c1ccc(COc2cccc3ccccc23)cc1,.
Cc1cccc(NS(=O)(=O)c2ccc3c(c2)[C@H]2C=CC[C@H]2[C@@H](c2ccc(C(C)(C)C)cc2)N3)c1,.
CCCCCOc1ccc(C2C(C(=O)c3cc4ccccc4o3)C(=O)C(=O)N2c2nc(C)c(C(C)=O)s2)cc1OC (stereo not drawn),.
CCOC(=O)c1c(N=CC2C(=O)NC(=S)N(c3ccc(F)cc3)C2=O)sc2c1CCCC2 (stereo not drawn),.
O=C1N=C(Cc2ccc(-c3ccccc3)o2)C(=O)N1Cc1ccc(Cl)cc1,.
COc1cc(C(=O)Nc2ccc(NC(=O)c3ccc(F)cc3)cc2)cc(OC)c1OC,.
CCOC(=O)c1ccc(NCc2cc(Br)c(OCc3ccc(Cl)cc3Cl)c(OCC)c2)cc1,.
CC(C)(C)Oc1ncc(-c2ccncc2)c(OC(C)(C)C)n1,.
COc1ccc(/C=C2\C(=O)N(Cc3ccco3)C(=O)N(C(C)C)C2=O)c(OC)c1,101.1
COc1cc(C(=S)N2CCC(C)CC2)ccc1OC(=O)c1cccc2ccccc12,.
O=C(O)c1ccc(-c2ccc(-c3nc4sc5c(c4c(=O)[nH]3)CCCCC5)o2)cc1,.
CCOc1ccc(C(=O)C2C(=O)C(=O)N(Cc3ccccc3)C2c2cccc(O)c2)cc1 (stereo not drawn),.
COC(=O)NNc1ccnc2cc(Cl)ccc12,.
SMILES,ROC1-CUL1 inh
COc1ccccc1N1CCN(C(=O)CC2(c3ccc(-c4ccccc4)cc3)CC(=O)N(C)C2=O)CC1 (stereo not drawn),.
CC(=O)NS(=O)(=O)c1ccc(-c2ccc(/C=C3/C(=O)NN(c4cccc(C)c4)C3=O)o2)cc1,.
O=C1C=C2c3ccccc3-c3ccccc3N2C(=O)C1c1ccccc1 (stereo not drawn),.
CCN=C1CC=CC=C(C(=O)/C=C/c2cc(OC)ccc2OC)C1=O,.
O=C(NCCc1ccccc1)c1ccc(NS(=O)(=O)c2cccc(F)c2)cc1,.
CC1=NOC(=O)/C1=C/c1cccn1C,.
COc1ccc(C(=O)Nc2c(Cl)cc(Cl)cc2C(=O)NCC2CCCO2)cc1 (stereo not drawn),.
COc1cc(C(=O)NN2C(=O)c3ccccc3NC2c2cc(OCc3ccccc3)ccc2Br)cc(OC)c1OC (stereo not drawn),.
COc1ccc(CN2CC[C@@H](N3CCCCCC3)[C@H](O)C2)cc1C,.
O=C1NCC2=Nc3ccccc3NC(c3ccccc3O)C12 (stereo not drawn),.
Cc1ccc2c(c1)-c1c(c(C(=O)N3CCN(c4cc(C)ccc4C)CC3)nn1C)CS2,44
Cc1cccc(-n2c(=O)c3c(n4c(=S)[nH]nc24)-c2ccccc2CC32CCCCC2)c1,.
CO[C@H]1[C@H](NC(=O)c2ccccn2)c2ccccc2C12CCN(C(=O)c1cc3ccccc3n1C)CC2,.
COc1cc(/C=C(/C#N)C(N)=S)ccc1OCCN1CCOCC1,.
CCC(CC)C(=O)N1CCc2cc(S(=O)(=O)N3CCOCC3)ccc21,.
CC(=O)c1cc2c3c(c1)C1C=CCC1C(c1ccc([N+](=O)[O-])cc1)N3CC1CC=CC21 (stereo not drawn),.
O=C(NNc1ccc([N+](=O)[O-])cc1[N+](=O)[O-])c1cccc2ccccc12,.
CN=C1CC=CC=C(C(=O)/C=C/c2cccc(C(F)(F)F)c2)C1=O,81
Cc1cccc2sc3ccnc(C)c3c12,.
COCc1ccc(C(=O)Nc2ccc(-c3nc(CNC(=O)Cc4cccc(F)c4F)c(C)o3)cc2)o1,.
O=C(Nc1ccc2nc(SCC(=O)N3CCOCC3)sc2c1)c1cccc(Br)c1,26.9
C/C(=C\c1ccccc1)CC(=NC(=O)c1ccccc1)C(=O)N/N=C(\C)c1ccccc1O,.
COc1cccc(/C=C/C(=O)c2ccccc2)c1,.
CC(C)(O)C(=O)/C=C/c1cccc2ccccc12,54
